Measurements from ChEMBL document CHEMBL3433997, “St. Jude Leishmania screening dataset” (2016).

Assays:
Format in all cases: functional
[1] = target: Solute carrier family 2, facilitated glucose transporter member 1 (Homo sapiens) (UniProt P11166); experiment: ST_JUDE_LEISH: Cytotoxicity at 2uM final concentration against transgenic Leishmania Mexicana promastigotes LmGLUT1 that are glucose transport deficient and complemented with the human glucose transporter GLUT1. Activity is measured by DNA content using SYBR green in vitro
[2] = target: Hexose transporter 1 (Plasmodium falciparum) (UniProt O97467); experiment: ST_JUDE_LEISH: Cytotoxicity at 2uM final concentration against transgenic Leishmania Mexicana promastigotes LmPfHT that are glucose transport deficient and complemented with the Plasmodium falciparum hexose transporter. Activity is measured by DNA content using SYBR green in vitro
[3] = target: Glucose transporter (Leishmania mexicana) (UniProt O61059); experiment: ST_JUDE_LEISH: Cytotoxicity at 2uM final concentration against transgenic Leishmania Mexicana promastigotes LmGT2 that are glucose transport deficient and complemented with the L. Mexicana glucose transporter 2. Activity is measured by DNA content using SYBR green in vitro

Sequence of Solute carrier family 2, facilitated glucose transporter member 1 (Homo sapiens) (P11166 whole entry): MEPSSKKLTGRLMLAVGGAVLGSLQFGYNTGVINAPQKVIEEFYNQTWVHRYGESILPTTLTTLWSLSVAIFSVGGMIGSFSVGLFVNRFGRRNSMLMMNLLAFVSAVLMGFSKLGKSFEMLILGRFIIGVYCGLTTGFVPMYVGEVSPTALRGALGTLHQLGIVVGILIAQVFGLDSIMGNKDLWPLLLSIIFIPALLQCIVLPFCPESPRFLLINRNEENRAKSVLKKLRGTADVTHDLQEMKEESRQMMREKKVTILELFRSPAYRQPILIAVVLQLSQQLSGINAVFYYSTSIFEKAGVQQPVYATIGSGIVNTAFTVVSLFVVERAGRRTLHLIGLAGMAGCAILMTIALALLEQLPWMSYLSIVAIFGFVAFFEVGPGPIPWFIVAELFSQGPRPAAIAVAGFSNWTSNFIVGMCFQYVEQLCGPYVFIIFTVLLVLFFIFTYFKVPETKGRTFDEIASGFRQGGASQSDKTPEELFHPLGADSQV

O=C(Cn1c(CCc2cccc(F)c2F)nc(=O)c2ccccc21)N(Cc1ccc(-c2ccc(C(F)(F)F)cc2)cc1)C1CCN(C2=NCCS2)CC1
inhibition [1]: 3.56% | inhibition [2]: 4.28% | inhibition [3]: 4.67%

COc1ccccc1NC(=O)NC1CCN(CCCCCNC(=O)/C=C/c2ccc(Cl)c(Cl)c2)CC1
inhibition [1]: 1.87% | inhibition [2]: 2.75% | inhibition [3]: 2.7%

COc1ccc(CN2CCC(NCc3cccc(C(F)(F)F)c3)CC2)cc1
inhibition [1]: 13.2% | inhibition [2]: 4.48% | inhibition [3]: 9.6%

CC(C)(C)OC(=O)N(Cc1cc(-n2nnnc2C(F)(F)F)ccc1O)[C@H]1CCCN(C(=O)OC(C)(C)C)[C@H]1c1ccccc1
inhibition [1]: -0.38% | inhibition [2]: -2.92% | inhibition [3]: -3.2%

Cc1cccc2nc(-c3cccc(-c4ccc(NC(=O)C(C)(C)c5ccccn5)cc4)c3)[nH]c12
inhibition [1]: 3.05% | inhibition [2]: 1.16% | inhibition [3]: 2.94%

Cc1nnc2c(NC(=O)/C=C/c3ccc(OC(F)(F)F)cc3)cc3cc(Cl)ccc3n12
inhibition [1]: 0.28% | inhibition [2]: 0.28% | inhibition [3]: 0.55%

CC1CN(c2ccc(C(=O)NCC3CC3)cc2NC(=O)OCc2ccccc2)CC(C)O1 (stereo not drawn)
inhibition [1]: 0.19% | inhibition [2]: 0.86% | inhibition [3]: -0.78%

CC(Cc1ccc(OCCN2CCN(c3ccc(Cl)cc3)CC2)cc1)NCC(O)c1cccc(C(F)(F)F)c1 (stereo not drawn)
inhibition [1]: -2.36% | inhibition [2]: -1.57% | inhibition [3]: 0.07%

N#Cc1cccc(NC(=O)Nc2ccc(-c3ccc(-c4nc5cc(C(F)(F)F)ccc5[nH]4)cc3)cc2)c1
inhibition [1]: 3.68% | inhibition [2]: 1.32% | inhibition [3]: 4.14%

CCCCn1c(SC(C)C)nc2c(c1=O)C1(CCCCC1)Cc1ccccc1-2
inhibition [1]: 4.14% | inhibition [2]: 4.8% | inhibition [3]: 3.66%

CC(C)(C)C1CCC(CC2=C(C(=O)O)c3ccccc3C2=O)CC1 (stereo not drawn)
inhibition [1]: 1.16% | inhibition [2]: 0.47% | inhibition [3]: -1.33%
